Only some compounds are listed: those with a hit (about 4% of all), similar ones and a draw of the others.
p53null 39C kill: kills p53 null cells at the nonpermissive temperature. H1299 p53-null (neo) cells, 39C, ATPlite viability, 24 h. Potency, µM (doses to about 46.1 µM), without a hit: at the top dose activity, negative = cell killing, usual class: cytotoxic. 55,000 compounds, 0.97% hits. AID 904;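 note: potency is the fitted concentration of half-maximal effect; 0% = DMSO only and -100% = full killing by 100 µM tamoxifen; nearly all actives have a fitted effect of over 50% in size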
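Following overnight plating at 37C (600 cells/well), H1299-neo or H1299-p53A138V cells are dosed up to 46 uM. Incubation lasts 24 hr at 39C before ATP detection.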
GPR32 ag: activates human resolvin D1 receptor GPR32; 48,000 compounds, 2.5% hits; CHO-K1 GPR32 beta-arrestin PathHunter luminescence, 90 min; zero percent set by DMSO-only wells; activation, % at 76.9 µM; O75388;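 active = activation of at least 60% and not above a set upper limit, about 1 call in 100 departs from these limits; inconclusive = activation of 40% to 60%, or above that upper limit; inactive = activation under 40%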; note: 0% is about no effect
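PathHunter enzyme-fragment complementation, CHO-K1 GPR32 stable line; 2,500 cells/well, overnight attach; cpd 90 min 37 °C 5% CO2; detection reagent 1 h RT; chemiluminescence. DMSO = EC0.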
GALC G270D act: raises human GALC G270D mutant activity in cells. 45,000 compounds, 0.1% hits. 145M-Twi-hGALC-G270D cells, HMU-beta-Gal fluorescence, 48 h. AID 1159614. Potency, µM (titrated, usually from 57.5 µM), usual class: activators. P54803; note: potency is the fitted concentration of half-maximal effect; 0% is about no effect; nearly all actives have a fitted effect of over 65% in size
Target sequence (P54803 whole entry G286D): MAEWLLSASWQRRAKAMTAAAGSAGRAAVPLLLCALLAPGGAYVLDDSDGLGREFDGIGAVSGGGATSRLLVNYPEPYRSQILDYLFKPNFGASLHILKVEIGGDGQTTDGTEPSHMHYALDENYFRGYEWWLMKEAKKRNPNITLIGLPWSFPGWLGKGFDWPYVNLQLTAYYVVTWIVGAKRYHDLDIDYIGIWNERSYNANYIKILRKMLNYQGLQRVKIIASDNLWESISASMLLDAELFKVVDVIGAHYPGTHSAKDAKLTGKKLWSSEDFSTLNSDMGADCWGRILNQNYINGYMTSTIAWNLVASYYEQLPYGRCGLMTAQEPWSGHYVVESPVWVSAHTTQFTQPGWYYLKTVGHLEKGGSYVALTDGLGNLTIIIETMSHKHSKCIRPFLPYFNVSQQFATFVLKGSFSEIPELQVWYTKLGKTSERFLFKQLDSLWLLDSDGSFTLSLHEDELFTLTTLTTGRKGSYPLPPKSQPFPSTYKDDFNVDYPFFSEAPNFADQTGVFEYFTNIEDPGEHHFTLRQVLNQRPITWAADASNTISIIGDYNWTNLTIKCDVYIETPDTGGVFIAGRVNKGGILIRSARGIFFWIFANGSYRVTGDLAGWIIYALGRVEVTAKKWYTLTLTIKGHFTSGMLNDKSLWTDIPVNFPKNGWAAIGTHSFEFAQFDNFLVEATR
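qHTS, 1536-well; 145M-Twi-hGALC-G270D cells (WT line also made) in DMEM/F12 + 10% FBS; compound incubation on live cells; HMU-β-gal 0.1 mM final, pH 5.2, NaTC; carbonate stop; fluorescence increase = enhanced residual activity.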
NTMT1 inhibitor: inhibitors of human N-terminal methyltransferase NTMT1; Potency, µM (top dose mostly 114 µM), without a hit: top-dose activity change, negative = inhibition, hits mostly inhibitors; Q9BV86; NTMT1 MTase-Glo SAH luminescence, purified enzyme; 59,000 compounds, 2.5% hits;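 note: potency is the fitted concentration of half-maximal effect; plate controls were DMSO vehicle for no effect and no enzyme for full effect; nearly all actives have a fitted effect of over 65% in size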
OvCa metastasis: blocks SKOV3ip1 adhesion and invasion in omental model; SKOV3ip1-GFP adhesion/invasion on 3D omental model, fluorescence; Potency, µM (highest dose often 45.8 µM), for the others: at the top dose activity change, negative = inhibition, usual class: inhibitors; 46,000 compounds, 0.1% hits;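 note: potency is the fitted concentration of half-maximal effect; plate controls were DMSO wells for no effect and tomatine positive control wells for full effect; nearly all actives have a fitted effect of over 65% in size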
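Primary human omental fibroblast/mesothelial 3D culture pre-formed 48 h. SKOV3ip1-GFP cells added with compounds (0.36-46 umol/L), incubated 2 h RT/16 h 37 C, fixed; GFP cells quantified at 488/509 nm.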
p53null 32C tox: p53 null cell cytotoxicity, permissive temperature. AID 903. H1299-neo p53 null cells, ATP luminescence, 24 h, 32C. 55,000 compounds, 0.62% hits. Potency, µM (titrated, usually from 46.1 µM), for the others: at the highest dose activity change, negative = cytotoxicity, usual class: cytotoxic;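 note: potency is the fitted concentration of half-maximal effect; 0% = DMSO only and -100% = full killing by 100 µM tamoxifen; nearly all actives have a fitted effect of over 55% in size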
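H1299-neo (p53 null) cells, 600/well, treated 24 h at 32C with compound up to 46 uM; ATPlite luminescence viability, normalized to DMSO and 100 uM tamoxifen; AC50 by Hill fit.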
Starred values were filed as active, the others as inactive; ! = a repeat was not active; [ ] = another dose, or the depositor's remark. Unless noted, calls come from the whole dose curve; as a rule, active = well fitted curve in the direction sought with a large enough effect; inconclusive = small, poorly fitted or top-dose-only effect, or another doubt; inactive = no such curve, though single readings can be large; an effect the other way counts as inactive or inconclusive.

Results for Cc1cccc(C=NNc2cc(N3CCOCC3)nc(OCCc3ccccn3)n2)c1 ?
NTMT1 inhibitor: 22µM*; OvCa metastasis: -31%

How did Cc1ccc(-n2c(-c3cccc(C)c3)nc3c(cnn3-c3ccccc3)c2=O)cc1 do in these assays?
p53null 39C kill: 37%; GPR32 ag: -23; GALC G270D act: inactive; NTMT1 inhibitor: inconclusive; OvCa metastasis: inactive; p53null 32C tox: 16%

Results for Cc1ccc(-c2cc(C(=O)NCc3ccc(S(N)(=O)=O)cc3)c3ccccc3n2)cc1C ?
NTMT1 inhibitor: -9%

What do the screens show for `CCC(C(=O)OCCN1CCOC(c2ccccc2)C1C)c1ccccc1` (stereo unspecified)?
GPR32 ag: 62*; GALC G270D act: inactive; NTMT1 inhibitor: 38%[57.5 µM]

What do the screens show for `C=C1C(O)CC2C(C(=O)O)=COC(O[C@@H]3O[C@H](COC(=O)/C=C/c4ccc(O)cc4)[C@@H](O)[C@H](O)[C@H]3O)C12` (stereo partly specified)?
NTMT1 inhibitor: 24%[29.8 µM]

How did COc1ccccc1Nc1c2c(nc3ccc(NC(=O)c4cccc(OC)c4OC)cc13)CCCC2 do in these assays?
p53null 39C kill: 14%; GPR32 ag: -7; GALC G270D act: inactive; NTMT1 inhibitor: 2%; OvCa metastasis: inconclusive; p53null 32C tox: -22%

What do the screens show for `CCOC(=O)c1ccc(NC(=O)c2cnc(N3CCCC3)nc2C)cc1`?
p53null 39C kill: 7%; GPR32 ag: 96*; GALC G270D act: inactive; NTMT1 inhibitor: 8%; OvCa metastasis: 2%; p53null 32C tox: -4%

What do the screens show for `Cc1ccc(CNC(=O)Cn2c(SCC(=O)Nc3ccc(F)cc3)nc3ccccc32)cc1`?
p53null 39C kill: 13µM*; GPR32 ag: inconclusive; GALC G270D act: inactive; NTMT1 inhibitor: -2%; OvCa metastasis: -31%; p53null 32C tox: inconclusive

Results for Cc1cccc2c1-c1sc(C(=O)Nc3ccccc3C(N)=O)cc1CO2 ?
p53null 39C kill: inconclusive; GPR32 ag: -5; GALC G270D act: inactive; NTMT1 inhibitor: -4%; OvCa metastasis: -7%; p53null 32C tox: 16µM*

Results for C=C1CCC2C(C)(C(=O)O)CCCC2(C)C1CCC(C)CC(=O)O (stereo unspecified) ?
NTMT1 inhibitor: 10%[29.8 µM]

Results for O=C1CCCC2=C1C(c1cccc(C(F)(F)F)c1)N=C(Nc1nc3ccccc3o1)N2 (stereo unspecified) ?
NTMT1 inhibitor: 20%

How did Fc1cc(Nc2nc(-c3ccncc3)nc3ccccc23)ccc1OC(F)(F)F do in these assays?
NTMT1 inhibitor: -3%

How did CCN1CCN(CCCNC(=O)c2ccc3c(c2)sc2nc(-c4ccc(C)cc4)cn23)CC1 do in these assays?
p53null 39C kill: -19%; GPR32 ag: 1; GALC G270D act: inactive; NTMT1 inhibitor: inconclusive; OvCa metastasis: inactive; p53null 32C tox: -3%

Results for O=C1OC2(c3ccccc31)c1cc(Br)c(O)c(Br)c1Oc1c2cc(Br)c(O)c1Br ?
GPR32 ag: 68*; GALC G270D act: inactive; NTMT1 inhibitor: 50µM*

How did CS(=O)(=O)c1ccc(-c2cnc(NCc3ccco3)n3cnnc23)cc1 do in these assays?
NTMT1 inhibitor: -9%

How did Cc1ccc(NC(=O)c2cc3ccccn3n2)cc1F do in these assays?
p53null 39C kill: inconclusive; GPR32 ag: 25; OvCa metastasis: inactive; p53null 32C tox: 13µM*

How did O=C(Nc1ncc(Cc2ccc(C(F)(F)F)cc2)s1)c1ccco1 do in these assays?
NTMT1 inhibitor: 6%[57.5 µM]

Results for O=C(C[C@@H]1C(C(=O)O)=CO[C@@H](O[C@@H]2O[C@H](CO)[C@@H](O)[C@H](O)[C@H]2O)/C1=C\CO)OCCc1ccc(O)cc1 ?
NTMT1 inhibitor: 18%[29.8 µM]

How did CC(C)c1ccccc1-c1ncc(F)c(NC(C)(C)c2ccc(-c3cccnc3)cc2)n1 do in these assays?
NTMT1 inhibitor: 1%[57.5 µM]

Results for CCCCNC(=O)c1nn(C)c2c1CSc1ccccc1-2 ?
p53null 39C kill: 0%; GPR32 ag: -16; GALC G270D act: inactive; NTMT1 inhibitor: 79µM*; OvCa metastasis: -5%; p53null 32C tox: -2%

Results for Cc1nn(Cc2ccccc2Cl)c(C)c1NC(=O)c1cc(C(C)C)on1 ?
p53null 39C kill: 2%; GPR32 ag: 86*; OvCa metastasis: -1%; p53null 32C tox: 9%

What do the screens show for `O=C(Cn1ncccc1=O)NCCc1ccccc1`?
NTMT1 inhibitor: -1%

Results for CN(C)[S+](=O)([O-])c1ccc(-c2cncc(NC(=O)c3cccs3)c2)cc1 ?
NTMT1 inhibitor: -3%

Results for Cc1nn(Cc2ccc(Cl)cc2)c(C)c1NC(=O)c1noc2c1CCc1ccccc1-2 ?
p53null 39C kill: 61%; GPR32 ag: 107*; OvCa metastasis: -1%; p53null 32C tox: 75%

What do the screens show for `O=C(CCS(=O)(=O)c1nc(-c2cccs2)cc(C(F)(F)F)n1)Nc1cc(Br)ccc1O`?
p53null 39C kill: inconclusive; GPR32 ag: -13; GALC G270D act: inactive; NTMT1 inhibitor: 28%; OvCa metastasis: inconclusive; p53null 32C tox: 60%

Results for O=C1CCCC2=C1C(c1[nH]ncc1Cl)NC(=NCCc1ccccc1)N2 (stereo unspecified) ?
NTMT1 inhibitor: -4%

How did CCn1c(=O)cc(SCC(=O)NCc2ccc(OC)cc2OC)c2ccccc21 do in these assays?
p53null 39C kill: -15%; GPR32 ag: 22; GALC G270D act: inactive; NTMT1 inhibitor: 6%; OvCa metastasis: -27%; p53null 32C tox: -4%

What do the screens show for `COc1ccccc1-c1cc(C(F)(F)F)nc(S(=O)(=O)CCCC(=O)Nc2cc(OC)c(OC)c(OC)c2)n1`?
p53null 39C kill: inconclusive; GPR32 ag: 81*; GALC G270D act: inactive; NTMT1 inhibitor: 9%; OvCa metastasis: 0%; p53null 32C tox: inconclusive
